The values below come from PubChem BioAssay.

Results filed as inconclusive are left out. Active and inactive are the calls of the source. Unless noted, how the calls were made is not given here.

Assay [1] can be described thus: modulation of C. elegans fzo-1 (AID 1259413).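 Further: fzo-1 mutant C. elegans worms in liquid wells.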 As to conditions: C. elegans fzo-1 modulator screen, mean read-out; stronger effect = higher value.
A short description of assay [2]: EMT-state selective cytotoxicity in co-culture – imaging, PC-3E GFP, TEM4-18 mCherry, primary screen (AID 1345086;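 active means compounds killing one labelled cell type while sparing the other, by normalised counts and ratio limits, not self-fluorescent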;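 on all read-outs here: cells exposed to compound for 72 h before imaging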;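 on red/green cell ratio (normalised): normalised mesenchymal count divided by normalised epithelial count so high means epithelial killing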). As to conditions: PC-3E GFP / TEM4-18 mCherry co-culture, imaging cell counts, at 1 µM; for red/green cell ratio (normalised): actives lie on both sides, counts scaled to control wells, 1 = unselective.
The nature of assay [3]: viability loss in pontine glioma line – cell-based, SU-DIPG-XVII, MIPE5.0, CellTiter-Glo, qHTS, dose response (AID 1347060; cut-off not given, nearly all actives have AC50 up to about 26 µM). As to conditions: CellTiter-Glo ATP luminescence. In general terms: ATP-based viability assays read luminescence as a measure of living cells.
Assay [4] in a line: viability loss in pontine glioma line – cell-based, SU-DIPG-XIII, MIPE4.0, CellTiter-Glo, qHTS, dose response (AID 1347061; cut-off not given, nearly all actives have AC50 up to about 37 µM;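 further: cells exposed to compound for 48 hours before readout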). As to conditions: CellTiter-Glo ATP luminescence.
Assay [5] in a line: viability loss in pontine glioma line – cell-based, JHH-DIPG-1, MIPE4.0, CellTiter-Glo, qHTS, dose response (AID 1347062; cut-off not given, nearly all actives have AC50 up to about 27 µM;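 on AC50: cells exposed to compound for two days before readout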). As to conditions: JHH-DIPG-1 viability, CellTiter-Glo ATP luminescence.
The nature of assay [6]: viability loss in pontine glioma line – cell-based, SU-DIPG-IV, MIPE4.0, CellTiter-Glo, qHTS, dose response (AID 1347063; cut-off not given, nearly all actives have AC50 up to about 30 µM;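 further: compound exposure lasted 48 hours before the viability readout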). As to conditions: CellTiter-Glo ATP luminescence.
A short description of assay [7]: viability loss in pontine glioma line – cell-based, SU-DIPG-XIII, MIPE5.0, CellTiter-Glo, qHTS, dose response (AID 1347064; cut-off not given, nearly all actives have AC50 up to about 23 µM). As to conditions: CellTiter-Glo ATP luminescence.
Assay [8] concerns Aerobactin synthetase IucA (Klebsiella pneumoniae). The assay can be described thus: inhibition of K. pneumoniae IucA enzyme – biochemical, Tocris library, absorbance (AID 1345561).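 Further: 100% = enzyme without compound and 0% = no enzyme.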 As to conditions: purified IucA enzyme assay, absorbance (OD) read-out; stronger effect = lower value;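 tested at 8 µM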.
[9] abbreviates: measured here: epithelial PC-3E GFP cell survival.
Setting [10] is: measured here: mesenchymal TEM4-18 mCherry cell survival.

The remaining activity is the signal under treatment as a percentage of the control signal. By AC50 is commonly meant the concentration at which the activity in the assay is half-maximal.

With `CC(N)C12CC3CC(CC(C3)C1)C2` (stereo not given), the mean signal in assay [1] is 212 (inactive). The red/green cell ratio (normalised) in assay [2] was 0.95 (inactive). Further, the normalised cell number in assay [2] (setting [9]) was found to be 1.11; in assay [2] (setting [10]) it was 1.06. Further, the molecule was called inactive in assay [3], in assay [4], in assay [5], in assay [6] and in assay [7].
For the molecule `COc1ccc2nc(S(=O)Cc3ncc(C)c(OC)c3C)[nH]c2c1` (stereo not given), in assay [1], the mean signal was 241 (inactive). For the same molecule, the red/green cell ratio (normalised) in assay [2] is 0.98 (inactive). For the same molecule, the normalised cell number in assay [2] (setting [9]) stood at 0.98; in assay [2] (setting [10]), 0.96. In assay [8], the remaining activity is 103% (inactive). In addition, the outcome in assay [3], in assay [5], in assay [6] and in assay [7] was inactive.
For `Nc1nc2c(ncn2COC(CO)CO)c(=O)[nH]1`, the mean signal in assay [1] is 268 (inactive). Also, the red/green cell ratio (normalised) in assay [2] was 1.03 (inactive). The results for the normalised cell number in assay [2] (setting [9]) and in assay [2] (setting [10]) were 1.04 and 1.07, respectively. For the same molecule, the call in assay [3] was inactive. For the same molecule, the AC50 in assay [5] was 16.6 µM (active); in assay [6], 20.9 µM (active).
As for `CN1CCC(=C2c3ccccc3C=Cc3ccccc32)CC1`, the mean signal in assay [1] was 251 (inactive). Further, the red/green cell ratio (normalised) in assay [2] is 1.06 (inactive). Moreover, the results for the normalised cell number in assay [2] (setting [9]) and in assay [2] (setting [10]) were 0.91 and 0.97, respectively. Further, the remaining activity in assay [8] was 104% (inactive). Besides, the molecule was called inactive in assay [3] and in assay [7]. The AC50 in assay [4] was 23.5 µM (active).
For the molecule `CN1CCC(=C2c3ccccc3CC(=O)c3sccc32)CC1`, in assay [1], the mean signal is 231 (inactive). Moreover, in assay [2], the red/green cell ratio (normalised) is 0.94 (inactive). Moreover, the values for the normalised cell number in assay [2] (setting [9]) and in assay [2] (setting [10]) were 1.17 and 1.1, respectively. For the same molecule, the remaining activity in assay [8] was 118% (inactive). Moreover, the molecule was classed as inactive in assay [3] and in assay [5].
As for `CCCN[C@H]1CCc2nc(N)sc2C1`, the mean signal in assay [1] is 239 (inactive). The red/green cell ratio (normalised) in assay [2] was 0.69 (inactive). Also, the results for the normalised cell number in assay [2] (setting [9]) and in assay [2] (setting [10]) were 1.3 and 0.89, respectively. For the same molecule, the molecule was classed as inactive in assay [3], in assay [4], in assay [5] and in assay [7].
`CC(C)[C@H](N)C(=O)OCCOCn1cnc2c(=O)[nH]c(N)nc21`: in assay [1], the mean signal was 266 (inactive). Moreover, in assay [2], the red/green cell ratio (normalised) is 0.91 (inactive). Moreover, the normalised cell number in assay [2] (setting [9]) turned out to be 1.13; in assay [2] (setting [10]), 1.03. Further, the outcome in assay [3], in assay [4], in assay [5], in assay [6] and in assay [7] was inactive.
`CCC1=C(C)CN(C(=O)NCCc2ccc(S(=O)(=O)NC(=O)NC3CCC(C)CC3)cc2)C1=O` (stereo not given): the mean signal in assay [1] is 255 (inactive). The red/green cell ratio (normalised) in assay [2] is 0.86 (inactive). In addition, the normalised cell number in assay [2] (setting [9]) worked out at 1.22; in assay [2] (setting [10]), 1.05. Moreover, the remaining activity in assay [8] is 90.7% (inactive). Further, the call in assay [3], in assay [4], in assay [5], in assay [6] and in assay [7] was inactive.
`CCCOc1ccc(C(=O)OCCN(CC)CC)cc1N`: the mean signal in assay [1] was 287 (active). For the same molecule, the red/green cell ratio (normalised) in assay [2] was 1.08 (inactive). Further, the normalised cell number in assay [2] (setting [9]) came out at 1.2; in assay [2] (setting [10]), 1.3. Moreover, the molecule was classed as inactive in assay [3], in assay [5], in assay [6] and in assay [7].
In the case of `N#Cc1ccc(C(c2ccc(C#N)cc2)n2cncn2)cc1`, the mean signal in assay [1] is 236 (inactive). For the same molecule, the red/green cell ratio (normalised) in assay [2] was 1.05 (inactive). Besides, the normalised cell number in assay [2] (setting [9]) was found to be 1.21; in assay [2] (setting [10]), 1.28. Further, the outcome in assay [3], in assay [5] and in assay [7] was inactive.
With `Cc1[nH]c(=O)c(C#N)cc1-c1ccncc1`, the mean signal in assay [1] is 234 (inactive). Further, the red/green cell ratio (normalised) in assay [2] is 1.2 (inactive). The normalised cell number in assay [2] (setting [9]) stood at 1.05; in assay [2] (setting [10]) it was 1.26. In addition, the result in assay [3] was inactive.
For the molecule `CCOc1cc(CC(=O)N[C@@H](CC(C)C)c2ccccc2N2CCCCC2)ccc1C(=O)O`, in assay [1], the mean signal was 247 (inactive). In addition, in assay [2], the red/green cell ratio (normalised) was 0.96 (inactive). For the same molecule, the normalised cell number was found to be 1.2 in assay [2] (setting [9]) and 1.16 in assay [2] (setting [10]). Further, in assay [8], the remaining activity was 120% (inactive). Besides, the molecule was classed as inactive in assay [3], in assay [5] and in assay [6].
Consider `CC(C)NCC(O)COc1ccc(COCCOC(C)C)cc1` (stereo not given), for which the mean signal in assay [1] is 229 (inactive). The red/green cell ratio (normalised) in assay [2] is 0.9 (inactive). Also, the normalised cell number in assay [2] (setting [9]) came out at 1.05; in assay [2] (setting [10]), 0.94. The remaining activity in assay [8] is 120% (inactive). In addition, the result in assay [4], in assay [5] and in assay [6] was inactive.
In the case of `COC1=C(OC)C(=O)C(CCCCCCCCCCO)=C(C)C1=O`, in assay [1], the mean signal is 254 (inactive). In addition, the red/green cell ratio (normalised) in assay [2] was 0.83 (inactive). The normalised cell number came out at 1.18 in assay [2] (setting [9]) and 0.98 in assay [2] (setting [10]). In assay [3], the molecule was called inactive.
For the molecule `O=C(O)CCNC(=O)c1ccc(N=Nc2ccc(O)c(C(=O)O)c2)cc1`, the mean signal in assay [1] is 240 (inactive). Besides, in assay [2], the red/green cell ratio (normalised) is 1.02 (inactive). In addition, the normalised cell number was 1.19 in assay [2] (setting [9]) and 1.21 in assay [2] (setting [10]). The call in assay [3], in assay [4], in assay [5] and in assay [7] was inactive.
As for `CCOC(=O)c1ncn2c1CN(C)C(=O)c1cc(F)ccc1-2`, the mean signal in assay [1] was 276 (inactive). Also, in assay [2], the red/green cell ratio (normalised) is 0.89 (inactive). The results for the normalised cell number in assay [2] (setting [9]) and in assay [2] (setting [10]) were 0.95 and 0.84, respectively. Also, in assay [8], the remaining activity was 110% (inactive). Besides, the molecule was classed as inactive in assay [3], in assay [4] and in assay [6].
With `COc1cc(OC)c(C(=O)CCCN2CCCC2)c(OC)c1`, in assay [1], the mean signal is 255 (inactive). The red/green cell ratio (normalised) in assay [2] is 0.81 (inactive). In addition, the normalised cell number was 1.24 in assay [2] (setting [9]) and 1 in assay [2] (setting [10]). Also, the result in assay [3], in assay [4], in assay [5], in assay [6] and in assay [7] was inactive.
On to `COc1ccc(CC2c3cc(OC)c(OC)cc3CC[N+]2(C)CCC(=O)OCCCCCOC(=O)CC[N+]2(C)CCc3cc(OC)c(OC)cc3C2Cc2ccc(OC)c(OC)c2)cc1OC` (stereo not given), for which the mean signal in assay [1] is 250 (inactive). The red/green cell ratio (normalised) in assay [2] is 0.8 (inactive). Also, the normalised cell number in assay [2] (setting [9]) was 1.18; in assay [2] (setting [10]) it was 0.94. Further, the molecule was classed as inactive in assay [3], in assay [4], in assay [5] and in assay [6].
Take `Nc1nnc(-c2cccc(Cl)c2Cl)c(N)n1`: the mean signal in assay [1] was 281 (inactive). For the same molecule, the red/green cell ratio (normalised) in assay [2] is 0.86 (inactive). Further, the normalised cell number in assay [2] (setting [9]) came to 1.05; in assay [2] (setting [10]), 0.91. Moreover, the molecule was called inactive in assay [3], in assay [4] and in assay [7].
Consider `CNCCCCOc1ccccc1Cc1ccccc1`, for which, in assay [1], the mean signal was 234 (inactive). In assay [8], the remaining activity was 120% (inactive).
